From PubChem BioAssay AID651784 (National Center for Advancing Translational Sciences (NCATS), 2012)
Inconclusive results are not listed. Activity calls are given as the source filed them. Calls come from the whole dose curve; as a rule, active = well fitted inhibition curve with a large enough effect; inconclusive = small, poorly fitted or top-dose-only effect; inactive = no such curve, though single readings can be large or run the other way.

Experiment: Acumen qHTS Assay for Inhibitors of the mTORC1 Signaling Pathway in MEF (Tsc2-/-, p53-/-) Cells: Hit Validation;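 note: phospho-rpS6 Ser235/236 immunofluorescence normalized to propidium iodide cell count; nearly all actives have a fitted effect of over 65% in size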;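 for activity change, negative = inhibition: cells exposed to compound for 24 hours; plate controls were DMSO for no effect and 7.5 nM rapamycin control for full effect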
Details: Acumen imaging; activity change, negative = inhibition: at 37.3 µM (top of the series)
Potency is the fitted concentration of half-maximal effect.

SMILES | activity change, negative = inhibition | Potency
CCc1ccc(CN(Cc2ccco2)C(=O)c2cc(-c3ccc(C)c(F)c3)on2)cc1 | -10.4% | 
CN(c1ccccc1)S(=O)(=O)c1ccc(NC(=O)c2nc(S(C)(=O)=O)ncc2Cl)cc1 |  | 1.47 µM (active)
CC(=O)C1=C(c2ccc(Cl)c(Cl)c2)N(C(C)=O)n2cnnc2S1 |  | 5.21 µM (active)
COc1ccc(N2CCN(C(=O)C3CCN(Cc4nc(-c5ccc(Cl)cc5)oc4C)CC3)CC2)cc1 | -10.9% | 
